The panel holds about 79,000 compounds, 15% with a hit somewhere; the sample as a whole holds those more often. Values without a mark were called inactive. Active and inactive are the calls of the source. Rule as the data show it: active = growth inhibition above about 70%; inactive = the rest.

Test [1] can be described thus: NCI Yeast Anticancer Drug Screen. Data for the rad50 strain (AID 155).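 Also: 0% = growth of vehicle-only cultures of the same strain.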 The note with it: S. cerevisiae rad50 strain growth inhibition; at 50.0 µM; active compounds read high. In outline:
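DNA repair mutant yeast, compound exposure, growth read-out; inhibition is taken relative to vehicle.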

Test [2] is described as follows: NCI Yeast Anticancer Drug Screen. Data for the mec2-1 strain (AID 157). The following applies: S. cerevisiae mec2-1 strain, at 50.0 µM, active compounds read high. In short, it runs like this:
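Test agents were screened against the mec2-1 yeast strain, with defined DNA repair or cell cycle alteration. Growth was scored as inhibition against vehicle-only controls.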

Test [3] in a line: NCI Yeast Anticancer Drug Screen. Data for the sgs1 mgt1 strain (AID 161).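 Also: 0% = growth of cultures given vehicle only.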 The following applies: S. cerevisiae sgs1 mgt1 strain, at 50.0 µM, active compounds read high. In short, it runs like this:
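Mutant yeast exposed to compound; growth scored against vehicle-only wells.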

Test [4] in a line: NCI Yeast Anticancer Drug Screen. Data for the cln2 rad14 strain (AID 165).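 Also: 0% = growth equal to vehicle treated cultures.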 The following applies: S. cerevisiae cln2 rad14 strain, at 50.0 µM, active compounds read high. In short, it runs like this: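 Growth of compound-exposed yeast (cln2 rad14 genotype) measured and expressed as inhibition relative to vehicle.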
A short description of test [5]: NCI Yeast Anticancer Drug Screen. Data for the bub3 strain (AID 167). The note with it: S. cerevisiae bub3 mutant strain, at 50.0 µM, active compounds read high. In short, it runs like this:
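In this screen, a yeast mutant lacking normal mitotic checkpoint function is challenged with compound. Relative growth versus vehicle gives the inhibition value.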

A short description of test [6]: NCI Yeast Anticancer Drug Screen. Data for the mlh1 rad18 strain (AID 175). The following applies: S. cerevisiae mlh1 rad18 strain growth inhibition; at 50.0 µM; active compounds read high. In outline:
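In this whole-cell yeast screen, a strain with altered DNA damage repair is challenged with compound, and its growth is measured against matched vehicle-treated controls.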

With `N#CC1CCN(Cc2ccccc2)C(C#N)C1` (stereo unspecified), the growth inhibition in test [1] is -9.05%; in test [2], -2.65%; in test [3], -16.8%; in test [4], -4.8%; in test [5] it was -14.2%; in test [6], 3.25%.
For `Cc1n(Cc2ccccc2)nc2sc(N)n[n+]12`, the growth inhibition is -32% in test [1]; -9.45% in test [2]; -56.3% in test [3]; -0.55% in test [4]; -4.65% in test [5]; -6.95% in test [6].
On to `CC1=CC(=O)CC2(C)CCC(C(C)CC(=O)CC(C)C)CC12` (stereo unspecified), for which the growth inhibition in test [1] was 88.8% (active); in test [2], 91.3% (active); in test [3], 91% (active); in test [4] it was 91.3% (active); in test [5], 88.8% (active); in test [6] it was 91.5% (active).
For the molecule `CCOC1C(=O)C=COC1C(C)C` (stereo unspecified), the growth inhibition was -2.5% in test [1]; -4.65% in test [2]; -2.75% in test [3]; 1.7% in test [4]; -1.75% in test [5]; -12.2% in test [6].
For the molecule `O=C1OCC(O)C(O)C(O)C(O)C1O` (stereo unspecified), the growth inhibition in test [1] was 36.1%; in test [2], 27.3%; in test [3], 26.2%; in test [4], 21.1%; in test [5], 38.4%; in test [6], 39.7%.
`Cn1nnc2c(C(N)=O)ncn2c1=O`: the growth inhibition in test [1] was -11.4%; in test [2] it was -18.5%; in test [3], -28.5%; in test [4], -25.2%; in test [5] it was -26.6%; in test [6] it was -77%.
With `CC(=O)c1cccc(NC(=O)N2CCN(c3ccccc3)CC2)c1`, the growth inhibition was 11.4% in test [1]; 34% in test [2]; 20% in test [3]; 1.25% in test [4]; 23.9% in test [5]; 16.6% in test [6].
In the case of `Cc1cccc(NN)c1`, the growth inhibition in test [1] was 59.6%; in test [2], 32.1%; in test [3], 7.45%; in test [4], 30%; in test [5], 23.3%; in test [6], 32.9%.
In the case of `C[S+](C)CCS(=O)(=O)[O-]`, the growth inhibition in test [1] is 10.3%; in test [2], -6.45%; in test [3], -2.1%; in test [4], -30.4%; in test [5] it was 4.95%; in test [6] it was -13.2%.
Take `C/C(=N/NC(=O)CC#N)c1ccccc1`: the growth inhibition in test [1] was 25.2%; in test [2] it was -0.5%; in test [3] it was 16.7%; in test [4], -20.6%; in test [5] it was 27.7%; in test [6], 0.4%.
Take `N#CC(C#N)=C1c2ccccc2Sc2ccccc21`: the growth inhibition in test [1] is -18.6%; in test [2], -0.35%; in test [3], -2.05%; in test [4] it was -21.3%; in test [5] it was -11.5%; in test [6], -22.2%.
On to `Cc1ccc(S(=O)(=O)OCCNc2ccc([N+](=O)[O-])cc2[N+](=O)[O-])cc1`, for which the growth inhibition is 2% in test [1]; 6.8% in test [2]; 6.45% in test [3]; 11.8% in test [4]; 2.9% in test [5]; 7.85% in test [6].
For the molecule `COC(=O)C(C(=O)C(=O)Nc1ccc([N+](=O)[O-])cc1[N+](=O)[O-])c1nc2ccc(Cl)cc2[nH]c1=O` (stereo unspecified), the growth inhibition was 10.2% in test [1]; 10.6% in test [2]; 39% in test [3]; 20.2% in test [4]; 12.5% in test [5]; 25.5% in test [6].
As to `c1ccc(CN2CCc3ncnc(Nc4ccccc4)c3C2)cc1`, the growth inhibition in test [1] is -13.4%; in test [2] it was 1.25%; in test [3] it was 5.5%; in test [4], -16.8%; in test [5], 4.75%; in test [6] it was -5.05%.
Consider `COC(=O)CCN(C)c1ccccc1`, for which the growth inhibition in test [1] is -4.7%; in test [2], -0.55%; in test [3], -3.75%; in test [4] it was -8.15%; in test [5], 3.65%; in test [6] it was -7.5%.
`CC(C)(C)[Si](C)(C)OCC1CCC(n2cnc3c(N)ncnc32)O1` (stereo unspecified): the growth inhibition in test [1] is 19.7%; in test [2], -3.1%; in test [3], -6.2%; in test [4], -4.7%; in test [5], -1.95%; in test [6], 6.7%.
As for `COc1nc2[nH]ccc2c(=O)n1C`, the growth inhibition in test [1] was -10.9%; in test [2] it was -20.1%; in test [3], -9.1%; in test [4], 10.3%; in test [5], -10.4%; in test [6], 17.4%.
In the case of `CC(=O)Nc1cc(F)c(NC(C)=O)c(F)c1`, the growth inhibition is -2.05% in test [1]; -1.95% in test [2]; -18.9% in test [3]; -15.2% in test [4]; -9.05% in test [5]; -10.3% in test [6].
Take `c1ccc(C2=NC(c3ccccc3)(c3ccccc3)N=C2c2ccccc2)cc1`: the growth inhibition in test [1] is 2.75%; in test [2], 10.7%; in test [3] it was -11.2%; in test [4] it was -10.1%; in test [5] it was -8.55%; in test [6] it was 2.5%.
On to `CCCC(=O)C(N)Cc1ccccc1` (stereo unspecified), for which the growth inhibition in test [1] was -3.8%; in test [2], -6.1%; in test [3], -6%; in test [4], 12.3%; in test [5] it was 12.2%; in test [6], -6.3%.
Take `C=CC(=O)OCCCCCCCCCC`: the growth inhibition in test [1] was 47.8%; in test [2], 5.6%; in test [3], 28.8%; in test [4], -0.7%; in test [5] it was 13.8%; in test [6], 42.1%.

The values are drawn from PubChem BioAssay (NCI).
